# Compound activity deposited in PubChem by The Scripps Research Institute Molecular Screening Center.
# A selection: hits, their analogues and other compounds. The true share with any hit is near 3.5%.
# FBW7 act: FBW7 E3 ligase activators, primary screen, biochemical, AlphaScreen, human; F-box/WD repeat-containing protein 7 (Homo sapiens), Q969H0; AlphaScreen FBW7–phospho-cyclin E peptide binding, activator screen; normalized activity (activation), % at 26.1 µM; 650,000 tested, 0.13% active; in the data active = normalized activity above about 1.9%;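 note: purified mutant Fbw7 with reduced substrate affinity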
# Target sequence (Q969H0 whole entry, looked up): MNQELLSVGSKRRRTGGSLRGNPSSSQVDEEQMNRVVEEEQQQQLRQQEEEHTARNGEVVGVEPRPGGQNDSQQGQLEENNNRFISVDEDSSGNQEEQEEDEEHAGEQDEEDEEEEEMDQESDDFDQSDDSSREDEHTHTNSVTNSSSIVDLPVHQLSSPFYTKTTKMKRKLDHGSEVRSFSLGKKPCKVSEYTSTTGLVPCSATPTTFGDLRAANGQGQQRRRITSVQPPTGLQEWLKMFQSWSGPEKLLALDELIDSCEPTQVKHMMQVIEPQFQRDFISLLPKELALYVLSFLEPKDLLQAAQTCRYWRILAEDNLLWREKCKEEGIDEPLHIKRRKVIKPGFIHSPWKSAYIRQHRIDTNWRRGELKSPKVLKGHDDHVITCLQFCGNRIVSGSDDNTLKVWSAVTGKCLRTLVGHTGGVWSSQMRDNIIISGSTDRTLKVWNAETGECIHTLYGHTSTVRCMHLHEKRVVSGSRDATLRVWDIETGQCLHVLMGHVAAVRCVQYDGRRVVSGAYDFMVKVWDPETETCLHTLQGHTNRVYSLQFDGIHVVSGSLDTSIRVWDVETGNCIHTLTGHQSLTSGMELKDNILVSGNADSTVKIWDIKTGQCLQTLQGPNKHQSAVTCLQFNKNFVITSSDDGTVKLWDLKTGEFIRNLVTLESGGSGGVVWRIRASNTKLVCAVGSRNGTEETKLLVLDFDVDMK
# GPR151 activ: activators of human GPR151, primary screen, cell-based, PathHunter beta-arrestin, luminescence | G-protein coupled receptor 151 (Homo sapiens), Q8TDV0 | PathHunter beta-arrestin GPR151 cells | activation, % at 11.2 µM | 650,000 tested, 1% active | AID 1508602, 2020; in the data active = activation above about 4.9%;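 note: 0% = median of compound wells and 100% = cells with positive control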
# MITF inh: MITF inhibitors, primary screen, biochemical, AlphaScreen, human; Microphthalmia-associated transcription factor (Homo sapiens), O75030; AlphaScreen MITF homodimerization, bead proximity signal; inhibition, % at 2.6 µM; 650,000 tested, 0.91% active; AID 1259374, 2018; in the data active = inhibition above about 50%;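 note: 0% = vehicle wells with protein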
# TEAD-YAP inh: TEAD-YAP interaction inhibition, primary screen, TEAD-YAP interaction inhibitor project, luminescence, HEK-TIYL cells; TEAD-Gal4/YAP UAS-luciferase luminescence; inhibition, % at 9.12 µM; 640,000 tested, 1.4% active; in the data active = inhibition above about 32%;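 note: 0% = median of test compound wells and 100% = reference inhibitor wells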
# * marks the source's active call; other numbers are inactive results.
SMILES,FBW7 act,GPR151 activ,MITF inh,TEAD-YAP inh
Nc1nonc1-c1nc2ccccc2n1CC(=O)N/N=C/c1ccncc1,0,1,0,53*
Cc1cccc(OCc2nnc(SCC(N)=O)n2C)c1C,0,1,-10,-5
COCCCNC(=O)c1ccc(SCc2cccc(OC)c2OC)c([N+](=O)[O-])c1,1,0,4,61*
Cc1cc2nccc(NC(=O)c3c(F)cccc3F)n2n1,0,0,-2,10
COc1ccc(OCCn2cc(/C=C(\C#N)C(=O)NC3CC3)c3ccccc32)cc1,0,0,-7,15
N#CC1=C(N)N(c2sc3c(c2C#N)CCCCC3)C2=C(C(=O)CCC2)C1c1cccs1 (stereo not drawn),0,2,-5,53*
CN1CCN(CC(=O)Nc2cccc(Cl)c2)CC1,0,1,8,3
O=C(Nc1onc2c1CCCC2)c1ccc2c(c1)OCCO2,0,-9,-6,91*
Fc1cccc(-c2nn3c(C4COc5ccccc5O4)nnc3s2)c1 (stereo not drawn),0,0,-6,3
O=C1C2CCCCC2C(=O)N1c1ccc(C(=O)n2cc(Br)cn2)cc1 (stereo not drawn),0,-1,14,-5
CN(Cc1ccccc1)c1ccnc2c(-c3cccc(O)c3)cnn12,0,1,-9,90*
O=C(Nc1cnn(C23CC4CC(CC(C4)C2)C3)c1)c1cnn2cccnc12,0,0,4,58*
O=C1CCCN1CCCNc1nc(Nc2ccccc2)nc2c1ncn2-c1ccsc1,0,1,9,65*
Nc1c(S(=O)(=O)O)cc2c3c(cccc13)C(=O)N(CCO)C2=O,0,2,72*,-2
COc1cc(/C=C2\C(=O)ON=C2c2ccccc2)cc(OC)c1OC,0,0,13,-7
O=c1[nH]c(N/N=C/c2ccccc2O)nnc1Cc1ccccc1,0,4,101*,60*
O=S(=O)(c1ccc2ccccc2c1)N1CCCc2ccccc21,0,0,-7,55*
CC(=O)N(C1=C(N(C)C)C(=O)c2ccccc2C1=O)c1ccc(Cl)c(Cl)c1,-1,-4,15,82*
CCOc1ccc(/C=N/Nc2ncc(Br)cn2)c(O)c1,-1,-1,42,-48
CCn1nc(-c2cccc(Cl)c2)nc2c(=O)n(C)c(=O)nc1-2,0,-9,-12,-52
O=C(CSc1cccc2cccnc12)N/N=C/c1c(O)ccc2ccccc12,0,0,12,34*
c1ccc2c(c1)CC(c1nc3ccc(-c4ccncc4)cc3s1)CO2 (stereo not drawn),0,0,15,-33
Cc1cc(=O)[nH]c(N/N=C/c2ccc(O)c(O)c2O)n1,-1,2,100*,-9
COc1ccc2c(c1)c1nc(N(C)C)nc3c1n2CCN3C,0,0,12,88*
Cc1cc(O)c(C=O)c2c1C(=O)Oc1c(COC(=O)/C=C/C(=O)O)c(O)c(C(=O)O)c(C)c1O2,0,0,76*,5
SMILES,FBW7 act,GPR151 activ,MITF inh,TEAD-YAP inh
O=C(Nc1ccc2c3c(cccc13)CC2)c1cc(Br)ccc1Cl,-1,3,-4,55*
COc1ccc(-c2cc(C)cc3c2OC(CNC(=O)CC(C)C)C3)nn1 (stereo not drawn),0,0,11,-1
COc1cc(-c2cnc3c(NCCCO)nccn23)cc(OC)c1OC,0,0,8,7
CS(=O)(=O)N(CC(=O)NCc1ccco1)c1ccccc1F,0,0,6,0
COc1cc(NC(=O)c2cccc(-n3cc(NC(=O)Nc4ccccc4)cn3)c2)cc(OC)c1OC,0,0,1,37*
CN(C)c1ccnc2sc(C(N)=O)c(N)c12,0,-1,11,53*
O=C(N[C@H]1C[C@H]2C(=O)N[C@@H](CO)C(=O)N2C1)OCc1ccccc1,0,-1,18,-3
O=C(O)c1cccc(-c2cnn3c(NCc4cccs4)ccnc23)c1,0,2,8,94*
CN(CCCNC(=O)/C=N/O)CCCN(C)Cc1ccccc1,0,0,17,11
COc1ccc(-c2c(C)oc3cc(OS(C)(=O)=O)ccc3c2=O)cc1OC,0,-1,13,34*
CCC(C)Nc1cc(C)nc2c(-c3ccccc3OC)c(C)nn12 (stereo not drawn),0,0,-8,-2
Cc1ccc(Nc2ccc3nonc3c2[N+](=O)[O-])cc1C,0,0,6,1
